Reference: ChEMBL document CHEMBL3433997, “St. Jude Leishmania screening dataset” (2016)

Legend:
Assay type in all cases: functional
[1] = target: Solute carrier family 2, facilitated glucose transporter member 1 (Homo sapiens) (UniProt P11166); assay: ST_JUDE_LEISH: Cytotoxicity at 2uM final concentration against transgenic Leishmania Mexicana promastigotes LmGLUT1 that are glucose transport deficient and complemented with the human glucose transporter GLUT1. Activity is measured by DNA content using SYBR green in vitro
[2] = target: Hexose transporter 1 (Plasmodium falciparum) (UniProt O97467); assay: ST_JUDE_LEISH: Cytotoxicity at 2uM final concentration against transgenic Leishmania Mexicana promastigotes LmPfHT that are glucose transport deficient and complemented with the Plasmodium falciparum hexose transporter. Activity is measured by DNA content using SYBR green in vitro
[3] = target: Glucose transporter (Leishmania mexicana) (UniProt O61059); assay: ST_JUDE_LEISH: Cytotoxicity at 2uM final concentration against transgenic Leishmania Mexicana promastigotes LmGT2 that are glucose transport deficient and complemented with the L. Mexicana glucose transporter 2. Activity is measured by DNA content using SYBR green in vitro

Chain of Solute carrier family 2, facilitated glucose transporter member 1 (Homo sapiens) (P11166 whole entry): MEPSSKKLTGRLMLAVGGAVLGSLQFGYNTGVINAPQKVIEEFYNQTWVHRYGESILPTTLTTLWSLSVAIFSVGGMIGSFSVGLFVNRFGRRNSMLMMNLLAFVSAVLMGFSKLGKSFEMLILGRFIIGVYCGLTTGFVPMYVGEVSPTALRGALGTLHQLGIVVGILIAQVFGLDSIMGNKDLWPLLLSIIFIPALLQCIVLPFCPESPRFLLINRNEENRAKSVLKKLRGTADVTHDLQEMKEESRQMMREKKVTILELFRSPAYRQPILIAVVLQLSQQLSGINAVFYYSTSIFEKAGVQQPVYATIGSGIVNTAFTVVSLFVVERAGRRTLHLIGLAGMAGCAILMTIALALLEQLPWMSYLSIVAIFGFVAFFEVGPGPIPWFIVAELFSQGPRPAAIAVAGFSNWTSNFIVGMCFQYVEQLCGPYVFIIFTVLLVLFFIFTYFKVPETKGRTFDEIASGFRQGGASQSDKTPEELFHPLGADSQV

Oc1ccc(C2CNCCc3c2cc(O)c(OCc2ccccc2)c3Cl)cc1 (stereo not given)
inhibition [1]: -0.07%
inhibition [2]: -1.5%
inhibition [3]: 2.54%

CCOc1cc(C(=O)NCCCN2CCCCC2C)ccc1-c1nc2cc(Cl)ccc2[nH]1 (stereo not given)
inhibition [1]: 2.37%
inhibition [2]: 2.23%
inhibition [3]: 0.87%

NC1CCCN(Cc2cccc(-c3ccc(-c4nc5ccccc5[nH]4)s3)c2)C1 (stereo not given)
inhibition [1]: 0.99%
inhibition [2]: 0.63%
inhibition [3]: 1.78%

CCC[C@@H]([C@@H](CC(C)C)C(=O)N[C@@H](CCCNc1nccc(C(F)(F)F)n1)C(=O)Nc1nccs1)N(O)C=O
inhibition [1]: 3.82%
inhibition [2]: 4.8%
inhibition [3]: 3.22%

CCN(CC)c1ccc2nc(N)nc(N)c2c1
inhibition [1]: 8.53%
inhibition [2]: 16.5%
inhibition [3]: 7.56%

CC(=NNC(=N)N)C(=O)Nc1ccc(Cl)c(Cl)c1
inhibition [1]: 1.75%
inhibition [2]: 1.53%
inhibition [3]: 2.25%

CCOc1ccc(C(=O)Nc2cc(Br)c3c(c2)CNCC3)cc1Cl
inhibition [1]: 1.83%
inhibition [2]: 2.23%
inhibition [3]: -0.05%

OCC1CCN(Cc2cccc(-c3ccc(-c4nc5cc(C(F)(F)F)ccc5[nH]4)cc3)c2)CC1
inhibition [1]: 1.05%
inhibition [2]: 0.48%
inhibition [3]: 1.4%

O=C(Nc1ccc(OC2CCN(Cc3ccc(F)cc3)CC2)c(Cl)c1)c1cccs1
inhibition [1]: 2.99%
inhibition [2]: 0.38%
inhibition [3]: 8.58%

Cc1cccc2nc(-c3ccc(-c4cccc(CN5CCCC5CN)c4)s3)[nH]c12 (stereo not given)
inhibition [1]: 2.06%
inhibition [2]: -0.2%
inhibition [3]: -0.03%

Cc1cc(C2CCN(CCCCNC(=O)c3ccc(NC(=O)c4ccc(Cl)cc4)cc3)CC2)c(C)cc1OCc1cccnc1
inhibition [1]: 0.04%
inhibition [2]: -0.98%
inhibition [3]: -0.82%

CCCCCCCN(Cc1ccc(OC(C)(C)C(=O)OCC)cc1)C(=O)Cc1ccc(F)cc1F
inhibition [1]: 2.17%
inhibition [2]: 1.8%
inhibition [3]: 2.23%

COc1ccc2nccc(NC(=O)N3CCC(NCc4cc5ccccc5[nH]4)CC3)c2n1
inhibition [1]: 13.2%
inhibition [2]: 16.9%
inhibition [3]: 2.89%

Cc1nc(N)nc(N)c1-c1cc(Cl)c(N)c(Cl)c1
inhibition [1]: -0.04%
inhibition [2]: -0.43%
inhibition [3]: -1.52%

Oc1ccccc1CN1CCC2(CCCN(Cc3ccccc3F)C2)C1 (stereo not given)
inhibition [1]: 2.03%
inhibition [2]: -1.06%
inhibition [3]: 1.57%

CN(C)CCNC(=O)c1ccc2c(c1)n(C1CCN(S(=O)(=O)c3ccc(-c4ccccc4)cc3)CC1)c(=O)n2CC1CCCCC1
inhibition [1]: -1.79%
inhibition [2]: -0.94%
inhibition [3]: -1.74%

CC(CCc1ccccc1)NCC(O)c1ccc2c3c(cccc13)S(=O)(=O)N2C (stereo not given)
inhibition [1]: 5.47%
inhibition [2]: 5.04%
inhibition [3]: 4.71%

COc1cc2c(cc1C(F)(F)F)N(C(=O)Nc1cc(F)cc(-c3cncnc3)c1)CC2
inhibition [1]: 11.6%
inhibition [2]: 1.94%
inhibition [3]: 0.07%

Cc1cc(-c2ccc(CNC3CCN(C)CC3)cc2)ccc1S(=O)(=O)NCc1ccccc1
inhibition [1]: 3.29%
inhibition [2]: 3.32%
inhibition [3]: 1.14%

Cc1ccc2ncc(Cl)c(CCN3CCC(NCc4ccc5c(n4)NC(=O)CS5)CC3)c2n1
inhibition [1]: 3.75%
inhibition [2]: 4.54%
inhibition [3]: 2.85%

COc1ccccc1-c1sccc1C(=O)NC1(c2cc(Cl)cc(Cl)c2)CCCC1
inhibition [1]: 1.22%
inhibition [2]: 0.95%
inhibition [3]: 4.85%

CC(C)(C)CCN1CCC(CNC(=O)c2cc(-c3cccc(C(F)(F)F)c3)cs2)C1 (stereo not given)
inhibition [1]: 3.1%
inhibition [2]: 2.95%
inhibition [3]: -0.8%

CC(C)C[C@H](NC(=O)c1cc2ccccc2s1)C(=O)N[C@H]1CCN(Cc2ccc(OCCN3CCNCC3)c3ccccc23)C1
inhibition [1]: -0.59%
inhibition [2]: -2.98%
inhibition [3]: 0.51%

C=CCOC1OC(COC(c2ccccc2)(c2ccccc2)c2ccccc2)C(OC(C)=O)C(OC(C)=O)C1NC(C)=O (stereo not given)
inhibition [1]: 1.33%
inhibition [2]: 1.07%
inhibition [3]: 0.34%

NOCCCCOc1ccc(Br)cc1
inhibition [1]: 3.74%
inhibition [2]: 5.13%
inhibition [3]: 2.59%

CCOC(=O)N/N=C/[C@H](CCc1ccccc1)NC(=O)[C@H](CC(C)C)NC(=O)c1cc2cccc(OC)c2o1
inhibition [1]: 4.25%
inhibition [2]: 5.56%
inhibition [3]: 5.67%

COc1cccc(CN2CCC(C(=O)Nc3ccc(-c4nc5ccccc5[nH]4)cc3)CC2)c1
inhibition [1]: 23.8%
inhibition [2]: 32.9%
inhibition [3]: 20.6%

Cc1cc(N2CCCC2)nc(Nc2ccc(NC(=O)c3ccc4c(c3)OCO4)cc2)n1
inhibition [1]: 13.5%
inhibition [2]: 3.61%
inhibition [3]: 5.78%

CCOC(=O)c1nc(-c2ccc(-c3ccccc3)cc2)[nH]c1N
inhibition [1]: 3.98%
inhibition [2]: 2.89%
inhibition [3]: 2.52%

Cc1ccc(NC(=S)N2CCCN(CCCCCNC(=O)/C=C/c3ccc(Cl)c(Cl)c3)CC2)cc1Cl
inhibition [1]: -0.25%
inhibition [2]: -1.02%
inhibition [3]: 0.36%

CC(OC(=O)c1ccc(C(=O)NCC2CC2)cc1)C(C)(C)C (stereo not given)
inhibition [1]: 4.1%
inhibition [2]: 3.44%
inhibition [3]: -0.96%

COc1ccc2nccc([C@@H](O)CN3CCC(NCc4cc5c(Cl)cc(Cl)cc5[nH]4)CC3)c2c1
inhibition [1]: 6.83%
inhibition [2]: 5.77%
inhibition [3]: 1.13%

CN(C)CCNCc1ncsc1-c1ccc2c(Nc3ccc(F)cc3Cl)ccnc2c1
inhibition [1]: 3.88%
inhibition [2]: 4.3%
inhibition [3]: 4.59%

c1ccc2c(NCCCCCCCCNc3ccnc4ccccc34)ccnc2c1
inhibition [1]: -0.47%
inhibition [2]: 0.85%
inhibition [3]: 1.12%

N#Cc1ccc(N/C(=N\c2cccc(Cl)c2Cl)NCc2ccc(Cl)cc2Cl)c(O)c1
inhibition [1]: 9.71%
inhibition [2]: 9.71%
inhibition [3]: 9.16%

CCCCC(=O)Nc1ccc(Nc2nc(C)cc(N3CCCC3)n2)cc1
inhibition [1]: 2.54%
inhibition [2]: 3.88%
inhibition [3]: 3.88%

CN1CCN(CCCN(Cc2ccc(-c3cccc(CNC4CCCC4)c3)cc2)C(=O)Nc2ccccc2)CC1
inhibition [1]: 9.1%
inhibition [2]: 3.98%
inhibition [3]: 5.53%

CN1CCC(COc2ccc(CN3CCC(NC(=O)c4cccc(Cl)c4)CC3)cc2)CC1
inhibition [1]: 2.48%
inhibition [2]: 3.13%
inhibition [3]: 0.42%

CN(C)c1ccc(-c2csc(C(=O)NC3CCN(Cc4ccc(C(C)(C)C)cc4)C3)c2)cc1 (stereo not given)
inhibition [1]: 5.6%
inhibition [2]: 5.58%
inhibition [3]: 5.56%

CC(=O)C1=NN(c2ccc(C)cc2)C(c2cccs2)N1c1ccccc1 (stereo not given)
inhibition [1]: 2.5%
inhibition [2]: 2.74%
inhibition [3]: 2.11%

OCC1CCN(Cc2cccc(-c3cccc(-c4nc5cc(C(F)(F)F)ccc5[nH]4)c3)c2)CC1
inhibition [1]: 2.74%
inhibition [2]: 0.35%
inhibition [3]: 0.14%

O=C(/C=C/c1ccc(Cl)c(Cl)c1)NC1CCN(CCCNC(=O)c2cccc(Cl)c2)CC1
inhibition [1]: 6.07%
inhibition [2]: 6.03%
inhibition [3]: 7.01%

Cc1cccc2nc(-c3ccc(-c4cccc(CN5CCN(CCN6CCOCC6)CC5)c4)s3)[nH]c12
inhibition [1]: 0.45%
inhibition [2]: -1.04%
inhibition [3]: 0.64%

O=C(Nc1cccc(-c2nc3ccccc3s2)c1)c1ccccc1[N+](=O)[O-]
inhibition [1]: 0.94%
inhibition [2]: -0.02%
inhibition [3]: -0.15%

COc1ccc(CCN(C)CCCOc2ccc(NC(=O)COc3cccc4sc5ccccc5c(=O)c34)cc2)cc1OC
inhibition [1]: -2.54%
inhibition [2]: -2.87%
inhibition [3]: -0.2%

O=C(NCC1CC1)C1CCN(C(c2ccc(Cl)cc2)c2ccc(Cl)cc2)CC1
inhibition [1]: 0.44%
inhibition [2]: 1.5%
inhibition [3]: -2.15%

COc1ccc(CCn2c(=N)c(C(=O)NCc3ccccc3)cc3c(=O)n4cccc(C)c4nc32)cc1
inhibition [1]: 12.7%
inhibition [2]: 13.6%
inhibition [3]: 7.48%

CC(C)Cn1c(Sc2ccc(C#N)c([N+](=O)[O-])c2)nnc1-c1ccccc1Cl
inhibition [1]: 3.45%
inhibition [2]: 4.02%
inhibition [3]: -0.31%

N#Cc1cc(C(=O)c2cc(Cl)ccc2O)cn(-c2cc(Cl)cc(Cl)c2)c1=O
inhibition [1]: 2.16%
inhibition [2]: 3.14%
inhibition [3]: 2%

Cc1noc(C)c1-c1cccc(CNCc2cccc(-c3cccc(-c4nc5ccccc5[nH]4)c3)c2)c1
inhibition [1]: 0.14%
inhibition [2]: 1.29%
inhibition [3]: 0.09%

CCCCCOc1ccc(C=NNc2nc(O)cc(-c3ccccc3)n2)cc1
inhibition [1]: 2.62%
inhibition [2]: 2.5%
inhibition [3]: 1.79%

CS(=O)(=O)N1CC2(CCN(CCC(NC(=O)NCc3ccccc3Cl)c3ccc(Cl)c(Cl)c3)CC2)c2ccccc21 (stereo not given)
inhibition [1]: 1.26%
inhibition [2]: 1.46%
inhibition [3]: 1.78%

COc1ccc(Nc2nccc(NCC(O)c3cccc(C(F)(F)F)c3)n2)cc1 (stereo not given)
inhibition [1]: 1.24%
inhibition [2]: 2.47%
inhibition [3]: -1.44%

COc1ccc(-c2nc(NC(=O)CS(=O)(=O)c3ccc(OC)cc3)sc2C)cc1
inhibition [1]: 2.15%
inhibition [2]: 2.85%
inhibition [3]: 3.47%

COc1ccc2nccc([C@@H](O)CN3CCC(NCc4ccc5c(n4)NCCC5)CC3)c2c1
inhibition [1]: 6.88%
inhibition [2]: 6.43%
inhibition [3]: 6.5%

CCOC(=O)C(CO)NC(=O)c1ccc([N+](=O)[O-])o1 (stereo not given)
inhibition [1]: 2.12%
inhibition [2]: 2.06%
inhibition [3]: 5.24%

Nc1ccn([C@@H]2O[C@H](COC(c3ccccc3)(c3ccccc3)c3ccccc3)[C@@H](O)[C@@H]2O)c(=O)n1
inhibition [1]: 3.1%
inhibition [2]: 4.86%
inhibition [3]: 4.4%

COc1ccc2nccc(N3CCC(NCCNS(=O)(=O)c4ccc5c(c4)NC(=O)CS5)C3)c2n1 (stereo not given)
inhibition [1]: -1.11%
inhibition [2]: -1.18%
inhibition [3]: -2.22%

N#Cc1ccc2c(c1)CCN(CCC1CCC(NC(=O)c3cc4ccc(Cl)cc4[nH]3)CC1)C2 (stereo not given)
inhibition [1]: 1.73%
inhibition [2]: -0.22%
inhibition [3]: -0.76%

COc1cc(F)c2ncc(Cl)c([C@H](O)CN3CCC(NCc4ccc5c(n4)NC(=O)CO5)CC3)c2c1
inhibition [1]: -1.35%
inhibition [2]: 0.88%
inhibition [3]: 0.03%

O=C(Nc1ccc(N2CCNCC2)nc1)c1oc(-c2ccccc2)nc1C(F)(F)F
inhibition [1]: 2.9%
inhibition [2]: 3.6%
inhibition [3]: 0.32%

O=C(Nc1cccc(CN2CCN(C(=O)c3cccc(F)c3)CC2)c1)c1ccco1
inhibition [1]: 2.27%
inhibition [2]: 2.31%
inhibition [3]: 0.61%

FC(F)(F)c1ccc2[nH]c(-c3ccc(-c4ccc(CN5CCN(c6cnccn6)CC5)cc4)s3)nc2c1
inhibition [1]: 2.24%
inhibition [2]: 1.86%
inhibition [3]: -2.19%

COc1cc2nc(N3CCC(c4ccccc4)CC3)nc(NCc3ccc(=O)[nH]c3)c2cc1OC
inhibition [1]: 1.44%
inhibition [2]: 1.5%
inhibition [3]: 1.6%

O=C(NCCNc1ccnc(Nc2ccc(F)cc2)n1)c1cc2ccccc2s1
inhibition [1]: 5.85%
inhibition [2]: 7.62%
inhibition [3]: 0.69%

CCn1c(Sc2ccc(C#N)c([N+](=O)[O-])c2)nnc1-c1ccc(Cl)cc1
inhibition [1]: 3.57%
inhibition [2]: 3.08%
inhibition [3]: 1.39%

CCCNc1ccc(-c2cc(C(N)=O)c3[nH]cc(C4CCN(S(=O)(=O)CC)CC4)c3c2)cn1
inhibition [1]: 3.86%
inhibition [2]: 6.54%
inhibition [3]: 3.64%

Cc1n[nH]c2cc(F)c(-c3cc(OC[C@@H](N)Cc4ccccc4)cnc3-c3ccoc3)cc12
inhibition [1]: 10.8%
inhibition [2]: 16.1%
inhibition [3]: 6.42%

O=C(/C=C/c1ccc(Cl)c(Cl)c1)NCCCCCCN1CCCN(C(=O)Nc2cc(F)cc(F)c2)CC1
inhibition [1]: 0.71%
inhibition [2]: 1.42%
inhibition [3]: -1.02%

CC(C)c1ccc(C2CCN(CCCCNC(=O)c3ccc(NC(=O)c4ccc(C(F)(F)F)cc4)cc3)CC2)c(O)c1
inhibition [1]: 4.75%
inhibition [2]: 3.96%
inhibition [3]: 1.92%
